We go through seven molecules from PubChem BioAssay (EPA / NIEHS).

Where “and” joins values, the source holds several entries; their conditions need not be identical. Identical values can stand only once. Inconclusive results are not listed. Calls of active or inactive are those of the source. The calls were made as follows, unless noted: active = hit-call score of the fitted dose curve at least 0.9, where 1 is the maximum; inactive = score below 0.9.

Read-out in assay [1]: Monokine induced gamma interferon (MIG), CXCL9 (gene 4283)
As to the kind of experiment: BSK_KF3CT_MIG: BioMAP Diversity Plus: KF3CT Assay for Monokine induced gamma interferon (MIG) Biomarker Activity (AID 2284248). The settings on record: primary human keratinocytes with fibroblasts. The method in brief:
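KF3CT system: keratinocyte/fibroblast co-culture, 24 h post-dose, MIG by ELISA; activity vs DMSO, positive fitting direction.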

Read-out in assay [2]: Interferon-inducible T-cell alpha chemoattractant (ITAC), CXCL11 (gene 6373)
Kind of assay: BSK_hDFCGF_ITAC: BioMAP Diversity Plus: hDFCGF Assay for Interferon-inducible T-cell alpha chemoattractant (ITAC) Biomarker Activity (AID 2284251). As to conditions: primary human foreskin fibroblasts. Summed up: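 Primary human foreskin fibroblasts (hDFCGF system) treated for 24 h; I-TAC quantified by ELISA. Gain-direction fitting versus DMSO; parallel SRB staining of total protein flagged overt cytotoxicity.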

Read-out in assay [3]: Plasminogen activator inhibitor-1 (PAI1), SERPINE1 (gene 5054)
Kind of assay: BSK_KF3CT_PAI1: BioMAP Diversity Plus: KF3CT Assay for Plasminogen activator inhibitor-1 (PAI1) Biomarker Activity (AID 2284252). As to conditions: primary human keratinocytes with fibroblasts. Summed up:
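Human keratinocyte/foreskin fibroblast co-culture dosed for 24 h; PAI-1 measured by ELISA, fitted in positive direction against DMSO baseline. Parallel SRB total-protein staining (0.1% SRB, 560 nm) assesses overt cytotoxicity.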

Read-out in assay [4]: Intercellular Adhesion Molecule 1 (ICAM1), ICAM1 (gene 3383)
Kind of assay: BSK_BE3C_ICAM1: BioMAP Diversity Plus: BE3C Assay for Intercellular Adhesion Molecule 1 (ICAM1) Biomarker Activity (AID 2284278).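 As to outcome: cell-surface ICAM-1 protein level quantified by ELISA.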 As to conditions: primary human bronchial epithelial cells. Summed up: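 Primary human bronchial epithelial cells in BE3C system, 24 h after chemical dosing; cell-surface ICAM-1 measured by ELISA relative to DMSO. Parallel SRB staining (0.1% SRB after 10% TCA fixation, read at 560 nm) assessed cytotoxicity.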

Read-out in assay [5]: Interferon-inducible T-cell alpha chemoattractant (ITAC), CXCL11 (gene 6373)
Kind of assay: BSK_BE3C_ITAC: BioMAP Diversity Plus: BE3C Assay for Interferon-inducible T-cell alpha chemoattractant (ITAC) Biomarker Activity (AID 2284279). As to conditions: primary human bronchial epithelial cells. Summed up: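 Steps: dose human bronchial epithelial cells with chemical; incubate 24 h; measure I-TAC by ELISA; fit endpoint in positive direction against DMSO control. Cytotoxicity was checked in parallel cultures by SRB staining at harvest.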

Read-out in assay [6]: Interleukin-8 (IL8), CXCL8 (gene 3576)
As to the kind of experiment: BSK_BE3C_IL8: BioMAP Diversity Plus: BE3C Assay for Interleukin-8 (IL8) Biomarker Activity (AID 2284280). As to conditions: primary human bronchial epithelial cells. Summed up:
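Primary human bronchial epithelial cells (BE3C system) exposed 24 h; IL-8 measured by ELISA and fitted in positive direction versus DMSO. Overt cytotoxicity assessed by SRB total-protein staining in parallel cultures.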

Read-out in assay [7]: Epidermal growth factor receptor (EGFR), EGFR (gene 1956)
Kind of assay: BSK_BE3C_EGFR: BioMAP Diversity Plus: BE3C Assay for Epidermal growth factor receptor (EGFR) Biomarker Activity (AID 2284281). The settings on record: primary human bronchial epithelial cells. Summed up: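 Human primary bronchial epithelial cells (BE3C system) dosed with chemicals; EGFR measured by ELISA at 24 h, fitted in the positive direction relative to DMSO. Cytotoxicity tracked in parallel cultures by SRB total-protein staining.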

Read-out in assay [8]: Matrix Metallopeptidase 9 (MMP9), MMP9 (gene 4318)
Kind of assay: BSK_BE3C_MMP9: BioMAP Diversity Plus: BE3C Assay for Matrix Metallopeptidase 9 (MMP9) Biomarker Activity (AID 2284283). As to conditions: primary human bronchial epithelial cells. Summed up: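 BE3C, human bronchial epithelial primary cells; 24 h post-dose; MMP-9 by ELISA; positive fit vs DMSO; SRB (0.1%, TCA-fixed, 560 nm) parallel cytotox.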

Read-out in assay [9]: Plasminogen activator inhibitor-1 (PAI1), SERPINE1 (gene 5054)
As to the kind of experiment: BSK_CASM3C_PAI1: BioMAP Diversity Plus: CASM3C Assay for Plasminogen activator inhibitor-1 (PAI1) Biomarker Activity (AID 2284284).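 Also: PAI-1 protein level measured by ELISA 24 h after dosing.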 As to conditions: primary human coronary artery smooth muscle cells.

Read-out in assay [10]: Monocyte Chemoattractant Protein-1 (MCP1), CCL2 (gene 6347)
Kind of assay: BSK_hDFCGF_MCP1: BioMAP Diversity Plus: hDFCGF Assay for Monocyte Chemoattractant Protein-1 (MCP1) Biomarker Activity (AID 2284285). As to conditions: primary human foreskin fibroblasts. Summed up:
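Human foreskin fibroblasts (hDFCGF system) were exposed to compound and secreted MCP-1 was measured by ELISA after 24 hours. Activity was fitted relative to DMSO. Cytotoxicity was checked by SRB total-protein staining in parallel cultures.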

Read-out in assay [11]: Intercellular Adhesion Molecule 1 (ICAM1), ICAM1 (gene 3383)
As to the kind of experiment: BSK_hDFCGF_ICAM1: BioMAP Diversity Plus: hDFCGF Assay for Intercellular Adhesion Molecule 1 (ICAM1) Biomarker Activity (AID 2284287). As to conditions: primary human foreskin fibroblasts. The method in brief: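 Primary human foreskin fibroblasts (hDFCGF system) dosed with chemical; ICAM-1 quantified by ELISA at 24 h relative to DMSO. Parallel SRB total-protein staining to assess overt cytotoxicity.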

Read-out in assay [12]: TIMP metallopeptidase inhibitor 2 (TIMP2), TIMP2 (gene 7077)
Kind of assay: BSK_hDFCGF_TIMP2: BioMAP Diversity Plus: hDFCGF Assay for TIMP metallopeptidase inhibitor 2 (TIMP2) Biomarker Activity (AID 2284289). As to conditions: primary human foreskin fibroblasts. The method in brief:
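Primary human foreskin fibroblasts in the hDFCGF system, dosed for 24 h; TIMP-2 level measured by ELISA, fitted in the positive direction against DMSO; cytotoxicity checked in parallel by sulforhodamine B total protein staining.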

Read-out in assay [13]: Thrombomodulin, THBD (gene 7056)
As to the kind of experiment: BSK_LPS_Thrombomodulin: BioMAP Diversity Plus: LPS Assay for Thrombomodulin Biomarker Activity (AID 2284296). As to conditions: primary human HUVEC with PBMC. The method in brief:
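Human umbilical vein endothelial cells co-cultured with PBMC and stimulated with LPS; cell-surface thrombomodulin measured by ELISA 24 hours after compound. Gain or loss versus DMSO; cytotoxicity checked by SRB staining in parallel cultures.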

Read-out in the next assay: CD69, CD69 (gene 969)
As to the kind of experiment: BSK_LPS_CD69: BioMAP Diversity Plus: LPS Assay for CD69 Biomarker Activity (AID 2284303). The settings on record: primary human HUVEC with PBMC. Summed up:
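Human umbilical vein endothelial cells co-cultured with PBMC under LPS stimulation, chemical exposure 24 h; cell-surface CD69 measured by ELISA and fitted in the positive direction versus DMSO.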

The target in assay [14] is human Phosphatase and Tensin Homolog (PTEN), PTEN (gene 5728) (UniProt P60484). As to the kind of experiment: NVS_ENZ_hPTEN: NovaScreen (NVS) Enzymatic Assay for human Phosphatase and Tensin Homolog (PTEN) (AID 2283203; active = hit-call score of the fitted dose curve at least 0.9, where 1 is the maximum). The method in brief: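 Cell-free recombinant human PTEN with fluorescent substrate; product separated by electrophoretic mobility shift and read by fluorescence 1 h after dosing. Primary screen in duplicate at 25 uM, actives followed in concentration series versus DMSO.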

The nature of assay [15]: TOX21_PR_BLA_Followup_Agonist_viability: Viability Assessment in the Tox21 HEK293 Progesterone Receptor (PR) Agonism Beta-lactamase Follow-Up Assay (AID 2283935; active = hit-call score of the fitted dose curve at least 0.9, where 1 is the maximum;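 also: signal loss means lower viability so actives are cytotoxic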). The method in brief: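 PR-UAS-bla HEK293T cells in 2% charcoal-stripped FBS medium, plated 6 hr before compound addition, exposed 16 hr at 37C. Viability read by CellTiter-Glo ATP luminescence after 30 min at room temperature, in the same wells as the beta-lactamase readout.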

Assay [16] is described as follows: TOX21_PR_BLA_Followup_Antagonist_viability: Viability Assessment in the Tox21 HEK293 Progesterone Receptor (PR) Antagonism Beta-lactamase Follow-Up Assay (AID 2283936; active = hit-call score of the fitted dose curve at least 0.9, where 1 is the maximum;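 also: hits lower the luminescence signal meaning cytotoxicity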). The method in brief:
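PR-UAS-bla HEK293T cells (3,000/well, 2% charcoal-stripped FBS) given compound plus R5020 agonist, 16 h at 37C. CellTiter-Glo added after bla read, 30 min at room temperature; luminescence loss indicates cytotoxicity.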

Assay [17] in a line: TOX21_PR_LUC_Followup_Antagonist_viability: Viability Assessment in the Tox21 HEK293 Progesterone Receptor (PR) Antagonism Luciferase Follow-Up Assay (AID 2283940; active = hit-call score of the fitted dose curve at least 0.9, where 1 is the maximum). Summed up: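 HEK293-PR-A-luc cells kept in charcoal-stripped FBS medium were plated 5 h before compound addition, then exposed 16 h at 37C; viability read as cellular ATP by luciferase luminescence, loss of signal indicating cytotoxicity.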

Assay [18] in a line: TOX21_PR_LUC_Followup_Agonist_viability: Viability Assessment in the Tox21 HEK293 Progesterone Receptor (PR) Agonism Luciferase Follow-Up Assay (AID 2283941; active = hit-call score of the fitted dose curve at least 0.9, where 1 is the maximum;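 also: loss of signal means cytotoxicity so actives lower viability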). Summed up:
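HEK293-PR-A-luc cells, kept in 10% charcoal-stripped FBS medium, were treated with compounds for 16 h at 37C. Viability read as cellular ATP by luciferase-coupled luminescence; loss of signal indicates cytotoxicity.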

The target in assay [19] is human Phosphoinositide 3-kinase alpha (PI3Ka), PIK3CA (gene 5290) (UniProt P42336). As to the kind of experiment: NVS_ENZ_hPI3Ka: NovaScreen (NVS) Enzymatic Assay for human Phosphoinositide 3-kinase alpha (PI3Ka) (AID 2283196; active = hit-call score of the fitted dose curve at least 0.9, where 1 is the maximum). Summed up:
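Fluorescence/mobility-shift readout of substrate conversion by recombinant enzyme, 1 h post-dosing. Primary screen in duplicate at 25 uM; actives (e.g. ≥30% inhibition) retested in singleton concentration-response, top concentration 50 uM.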

Sequence of human Phosphoinositide 3-kinase alpha (PI3Ka), PIK3CA (gene 5290) (P42336 whole entry, looked up): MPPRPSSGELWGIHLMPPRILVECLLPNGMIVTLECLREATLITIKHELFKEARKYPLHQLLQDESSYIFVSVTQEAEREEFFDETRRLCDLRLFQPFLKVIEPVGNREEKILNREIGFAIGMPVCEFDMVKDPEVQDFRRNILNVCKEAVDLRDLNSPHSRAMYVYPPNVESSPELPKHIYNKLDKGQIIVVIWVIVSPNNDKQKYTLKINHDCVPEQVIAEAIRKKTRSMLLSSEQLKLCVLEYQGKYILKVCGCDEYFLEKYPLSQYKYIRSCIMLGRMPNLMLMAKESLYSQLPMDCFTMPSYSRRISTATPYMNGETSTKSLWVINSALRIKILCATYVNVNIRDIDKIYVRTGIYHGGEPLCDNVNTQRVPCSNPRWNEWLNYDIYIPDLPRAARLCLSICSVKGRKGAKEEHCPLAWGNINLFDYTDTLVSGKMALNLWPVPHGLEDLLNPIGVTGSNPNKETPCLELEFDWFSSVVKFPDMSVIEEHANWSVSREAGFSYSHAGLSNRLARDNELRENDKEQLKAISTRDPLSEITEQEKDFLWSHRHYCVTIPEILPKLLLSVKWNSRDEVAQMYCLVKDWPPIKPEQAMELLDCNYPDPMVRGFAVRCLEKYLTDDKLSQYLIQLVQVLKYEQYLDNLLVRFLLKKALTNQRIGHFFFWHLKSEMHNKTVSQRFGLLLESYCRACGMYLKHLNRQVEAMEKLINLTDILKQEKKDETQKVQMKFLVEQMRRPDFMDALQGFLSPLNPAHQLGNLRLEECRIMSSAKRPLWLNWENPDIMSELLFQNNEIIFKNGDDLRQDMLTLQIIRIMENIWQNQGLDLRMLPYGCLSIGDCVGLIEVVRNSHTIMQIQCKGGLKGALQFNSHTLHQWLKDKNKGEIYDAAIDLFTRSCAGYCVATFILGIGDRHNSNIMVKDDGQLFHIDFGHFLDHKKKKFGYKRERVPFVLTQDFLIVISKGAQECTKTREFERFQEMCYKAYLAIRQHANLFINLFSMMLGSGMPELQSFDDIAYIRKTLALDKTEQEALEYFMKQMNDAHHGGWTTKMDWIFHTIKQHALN
Sequence of human Phosphatase and Tensin Homolog (PTEN), PTEN (gene 5728) (P60484 whole entry, looked up): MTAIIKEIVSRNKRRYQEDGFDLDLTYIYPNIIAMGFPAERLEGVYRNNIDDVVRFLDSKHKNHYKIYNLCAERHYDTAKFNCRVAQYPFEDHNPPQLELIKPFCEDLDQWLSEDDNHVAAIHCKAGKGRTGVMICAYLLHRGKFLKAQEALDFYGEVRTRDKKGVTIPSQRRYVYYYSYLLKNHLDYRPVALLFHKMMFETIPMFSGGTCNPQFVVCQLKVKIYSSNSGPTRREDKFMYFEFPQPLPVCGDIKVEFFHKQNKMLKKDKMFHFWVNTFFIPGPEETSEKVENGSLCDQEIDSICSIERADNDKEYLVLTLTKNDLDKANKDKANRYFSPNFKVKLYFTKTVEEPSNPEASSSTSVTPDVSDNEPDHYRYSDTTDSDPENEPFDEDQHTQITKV

Turning to `O=[N+]([O-])O`, the result in assay [1], in [2], in assay [3], in [4], in assay [5] and in assay [6] was inactive. In addition, the outcome in assay [7], in [8], in assay [9], in assay [10], in [11] and in assay [12] was inactive. For the same molecule, the outcome in assay [13] is “inactive”; in the assay with CD69, CD69 (gene 969) it was “inactive”.

As for `CCCCCCCCCCCC#N`, in [14], the molecule was called inactive.

Usually AC50 stands for the midpoint of the concentration-response curve, whichever way the signal moves. As for `Oc1ccc(C2(c3ccc(O)cc3)c3ccccc3-c3ccccc32)cc1`, the half-maximal activity concentration (AC50) is 7.47 µM (active) and 7.4 µM (active) in assay [1]; 1.8 µM (active) and 1.21 µM (active) in [2]; 5.43 µM (active) in [3]; 7.57 µM (active) and 7.24 µM (active) in assay [4]; 5.43 µM (active) and 5.42 µM (active) in assay [5]; 6.88 µM (active) and 5.35 µM (active) in assay [6]. The AC50 was 383 nM (active) and 5.33 µM (active) in assay [8]; 20 µM (active) in assay [9]; 3.59 µM (active) and 2.48 µM (active) in [10]; 3.15 µM (active) and 2.69 µM (active) in assay [11]; 1.41 µM (active) and 1.34 µM (active) in assay [12]; 5.13 µM (active) and 5.21 µM (active) in assay [13]. For the same molecule, the AC50 with CD69, CD69 (gene 969) is 14.3 µM (active) and 13.1 µM (active). In addition, in assay [7], the outcome was inactive.

Turning to `C[C@]12CC[C@H]3[C@@H](CC[C@@]45O[C@@H]4C(O)=C(C#N)C[C@]35C)[C@@H]1CC[C@@H]2O`, the molecule was classed as inactive in assay [15], in [16], in assay [17] and in [18].

In the case of `CC(C)(c1cc(Cl)c(O)c(Cl)c1)c1cc(Cl)c(O)c(Cl)c1`, in assay [19], the AC50 was 3.45 µM (active). The outcome in assay [15], in assay [16], in [17] and in assay [18] was inactive.

Consider `ClCC(Cl)Cl`, for which, in assay [19], the molecule was classed as inactive.

With `Clc1ccc(-c2ccccc2)cc1`, in [14], the molecule was called inactive.
